The list is not random: actives were taken first. Their share in the collection is about 3.3%.
Fh CTSL1 inh: Fasciola hepatica cathepsin L1 inhibitors, primary screen, counter-screen for PFM18AAP inhibitor project, biochemical, QFRET, fluorogenic peptide substrate. recombinant F. hepatica cathepsin L1, Z-Leu-Arg-MCA fluorescence. 300,000 compounds, 0.49% hits. inhibition, % at 5.96 µM;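 active = inhibition above the mean of all tested compounds plus 3 SD, set per screening campaign, cut at about 17% in these data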;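 note: 0% = plate median of test compound wells and 100% = 1 µM Z-Phe-Ala-diazomethylketone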
PHOSPHO1 inh: PubChem AID 1565. 290,000 compounds, 1.1% hits. inhibition, % at 13.3 µM. recombinant PHOSPHO1, absorbance phosphatase assay. Phosphoethanolamine/phosphocholine phosphatase (Homo sapiens), Q8TCT1; in the data active = inhibition above about 60%
Target sequence (Q8TCT1 whole entry, looked up): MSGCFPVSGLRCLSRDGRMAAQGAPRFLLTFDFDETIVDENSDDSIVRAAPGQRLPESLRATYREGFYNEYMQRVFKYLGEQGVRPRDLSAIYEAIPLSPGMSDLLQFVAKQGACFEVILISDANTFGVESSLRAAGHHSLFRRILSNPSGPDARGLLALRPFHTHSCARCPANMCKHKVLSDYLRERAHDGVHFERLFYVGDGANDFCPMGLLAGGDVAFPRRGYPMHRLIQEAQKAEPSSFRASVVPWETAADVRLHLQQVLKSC
Rpn11 block: Rpn11 (PSMD14) deubiquitinase inhibitors, primary screen, biochemical, fluorescence polarization, uHTS; human 26S proteasome, Ub4-pepOG fluorescence polarization; 20S core pre-blocked with epoxomicin; inhibition, % at 20 µM; 360,000 compounds, 0.59% hits;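 active = inhibition at 20 µM, scaled to each plate's controls, above about 33%, limit read from the data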
Target sequence (O00487 whole entry, looked up): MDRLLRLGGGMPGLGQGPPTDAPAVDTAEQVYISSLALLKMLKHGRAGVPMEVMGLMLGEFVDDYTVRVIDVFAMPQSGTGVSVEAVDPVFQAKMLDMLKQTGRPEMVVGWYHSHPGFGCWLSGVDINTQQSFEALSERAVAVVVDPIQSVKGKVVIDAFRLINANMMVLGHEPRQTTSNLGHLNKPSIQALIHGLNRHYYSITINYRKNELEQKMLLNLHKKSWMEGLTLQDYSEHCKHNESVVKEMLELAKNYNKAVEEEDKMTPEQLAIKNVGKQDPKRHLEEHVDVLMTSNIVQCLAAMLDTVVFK
CendR NRP1 mod: modulators of CendR peptide binding to NRP-1, primary screen, biochemical, fluorescence polarization, uHTS. Neuropilin-1 (Homo sapiens), O14786. FAM-RPARPAR peptide binding to NRP-1. inhibition, % at 25 µM. 360,000 compounds, 0.85% hits. AID 602438, 2012;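 active = inhibition or corrected inhibition above about 18%, plus a signal ratio from 0.5 to 1.5, limit read from the data, passing the limit was not always enough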
HNF4A DNA FP: change in binding of human HNF4A to DNA, primary screen, biochemical, fluorescence polarization, FITC-DNA | activity change, % at 10 µM | 360,000 compounds, 0.3% hits | Hepatocyte nuclear factor 4-alpha (Homo sapiens), P41235 | 1 h; in the data active = activity change above about 30%, passing the limit was not always enough
TPT1 inh: Candida albicans TPT1 enzyme inhibitors, primary screen, biochemical, fluorescence polarization; tRNA 2'-phosphotransferase TPT1 (Candida albicans SC5314); recombinant caTPT1, FP RNA substrate dephosphorylation; inhibition, % at 5 µM; 300,000 compounds, 0.81% hits; AID 1962, 2009;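 active = inhibition above the mean of all tested compounds plus 3 SD, set per screening campaign, cut at about 24% in these data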;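 note: plate controls were DMSO alone for no effect and ferristatin control at 100 nM for full effect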
* hit, by the source's call; / = no result given; ! = not confirmed by another sample.

SMILES	Fh CTSL1 inh	PHOSPHO1 inh	Rpn11 block	CendR NRP1 mod	HNF4A DNA FP	TPT1 inh
O=C(CSc1nnc(-c2ccco2)c(-c2ccco2)n1)Nc1ccccc1	16.4	63.8*	-0.7	-11.2	-12.5	-1.7
CCn1cc(C(=O)NCCC2=CCCCC2)c(=O)c2cc(S(=O)(=O)N(C)C)ccc21	3.1	-19.5	4.1	-8.2	0.8	0.6
CC1=C(C(=O)Nc2ccccc2)C(c2ccco2)C(C#N)=C(SCC(=O)Nc2cccc(C)c2C)N1 (centres undefined)	0.6	14.0	2.6	-9.8	-1.9	6.7
O=C1COc2ccc(C(=O)CSc3nnc(-c4cccs4)n3Cc3ccccc3)cc2N1	-0.8	73.8*	-3.8	-10.1	1.0	1.1
CN(C)S(=O)(=O)c1cccc(NC(=S)NCCCn2ccnc2)c1	17.4*	24.1	-1.3	-8.6	0.2	0.4
COC(=O)c1ccccc1NS(=O)(=O)c1ccc(F)cc1	4.7	23.0	-2.3	-1.8	-5.2	-0.7
CC(C)(C)NC(=O)NC(=O)CSc1cccc(C(F)(F)F)c1	1.7	-9.8	2.0	-2.0	-1.0	1.3
CC(O)[C@H]1CN=C(N)N1CCCCC1CCCCC1 (some centres undefined)	-3.1	8.9	-4.5	1.6	6.6	1.2
CCCCC/C=C\C/C=C\C/C=C\C/C=C\CCCC(=O)O	22.2*	/	/	/	/	3.1
O=C(CCl)Nc1ccc(N2CCCCCC2)cc1	21.3*	-7.0	0.9	42.6*	-0.2	-0.8
Cc1ccc(N(C(=O)CNC(=O)c2ccco2)C(C(=O)NC2CCCCC2)c2cccnc2)cc1C (centres undefined)	0.5	31.9	0.0	-2.2	4.7	0.2
Cc1ccccc1N=C1NC(=O)/C(=C/c2cccnc2)S1	0.0	19.7	7.4	-6.0	1.7	2.0
COC(=O)[C@]12CCCCC=C1N(CCC1=CCCCC1)C(=O)[C@H](CC(=O)NCCC(C)C)C2	/	/	/	-6.5	1.5	/
CCC(C)n1c(=S)[nH]c2ccccc2c1=O (centres undefined)	-1.9	16.6	-0.4	28.3*	2.6	-0.3
CC1(Cc2ccccc2Cl)C(=O)Nc2c(Cl)cccc21 (centres undefined)	/	/	9.3	-1.4	-1.6	/
Cc1cccc(C)c1OCc1n[nH]c(=S)o1	-6.2	-6.8	-5.8	-1.5	1.1	4.6
O=C(CCOc1ccccc1F)N1CCN(c2ccccc2O)CC1	0.8	6.7	-3.9	9.7	4.2	-5.0
COc1cc(CNC(C)(C)CO)cc(Br)c1OCc1ccc(Cl)cc1	2.4	2.6	-4.7	29.8*	-1.6	1.3
C#CCOCCOCCOCCNc1nc(N2CCN(C(=O)C([C@@H](C)O)n3cc([C@@H](N)CCCCN)nn3)CC2)nc(N2CCN(C(=O)[C@H](CCCN=C(N)N)n3cc(C(N)[C@@H](C)CC)nn3)CC2)n1 (some centres undefined)	/	/	5.0	13.7	61.1*	/
CC(=O)N1CCc2cc(Br)cc(S(=O)(=O)CCC(=O)N3CCN(c4ccccn4)CC3)c21	21.0*	23.3	-2.6	-4.3	2.0	-1.9
COc1ccc(-c2ccc(C(=S)N3CCN(C(C)=O)CC3)o2)cc1	0.2	85.4*	12.4	-7.7	-0.2	1.2
COc1ccc(C(=O)N2CCC(C(=O)NCc3ccccn3)CC2)cc1	-4.8	-13.6	2.2	34.8*	-2.6	1.1
CC(C)Sc1nc2sc(-c3ccccc3)cc2c(=O)n1N	-1.4	31.7	-6.3	1.8	1.8	-2.5
CCn1c(SCC(=O)c2ccccc2)nnc1-c1cccs1	-3.0	25.4	8.7	31.8*	-2.6	3.2
O=C(N/N=C/c1ccc(O)c(Br)c1)c1cc2c(ccc3ccccc32)o1	/	17.0	0.6	11.8	4.8	/
SMILES	Fh CTSL1 inh	PHOSPHO1 inh	Rpn11 block	CendR NRP1 mod	HNF4A DNA FP	TPT1 inh
O=S(=O)(Cc1ccc(Cl)cc1)CC(O)COCc1ccccc1 (centres undefined)	0.1	-3.2	-0.9	0.9	4.2	2.9
CCCCC(=O)NNC(=S)NC(=O)c1cccc([N+](=O)[O-])c1	0.1	93.6*	1.3	-1.4	0.2	-2.6
Cc1nc2c(C(=O)NCCC3=CCCCC3)c[nH]n2c(=O)c1Cl	2.2	81.6*	2.3	-13.7	-3.1	1.8
COC(=O)C1CN(C(=O)COc2cc(C)cc(C)c2)c2ccccc2O1 (centres undefined)	-2.0	15.9	-9.9	14.3	-2.2	3.6
COC(=O)C1=C(O)/C(=C\c2ccc(OCC(=O)Nc3ccccc3OC)cc2)N=C1C	-3.4	30.2	-1.5	-14.9	1.8	-3.0
COc1ccc(CCNC(=O)CSc2ccc(-c3ccccc3)nn2)cc1OC	3.6	13.4	-3.8	12.3	-1.9	4.1
CCCCCCCC[n+]1cccc(C(=O)N(CC)CC)c1	4.9	-10.9	-4.6	-3.5	-0.6	-1.2
CCN(CC)S(=O)(=O)c1cccc(-c2nnc(SCC(=O)c3ccc(Cl)s3)n2C)c1	3.0	63.7*	-1.7	2.9	0.9	4.4
COc1ccc2cc(C3=CC(=O)CCC3)ccc2c1	/	/	-1.2	28.1*	-1.2	/
CCCCCCCc1nc2c(=O)n(C)c3ccccc3c2o1	-1.5	62.9*	-8.2	13.1	7.6	-2.9
CC(C)OC(=O)CSc1nnc(-c2ccc(C(C)(C)C)cc2)n1N	2.1	66.7*	7.3	4.1	2.8	-2.5
COc1ccc2[nH]c3c4c(ccc3c2c1)C(=O)C=CC4=O	/	6.1	35.6	-4.8	46.2*	/
O=S(=O)(O)c1cc(O)c2ccc(Nc3ccccc3)cc2c1	/	/	22.3	-4.0	-69.1	/
C=C(C)Cn1c(=O)c2c(nc3n2CCCN3Cc2ccccc2)n(C)c1=O	-1.1	10.6	-1.9	4.6	1.1	-1.9
O=C1Nc2cc(C(=O)NCCCN3CCCC3)ccc2S/C1=C\c1ccccc1	5.0	32.4	6.9	5.8	4.2	1.1
CC(C)(C)c1csc(NC(=O)c2ccc(Br)o2)n1	2.3	31.8	8.2	4.2	-4.1	0.4
COc1ccc(OC)c(C2CC(=O)N3CN(c4cccc(Cl)c4C)CSC3=C2C#N)c1 (centres undefined)	4.7	92.8*	6.5	-25.2	1.4	-3.0
Cc1cccc(C)c1NC(=O)CN(C)C(=O)CCc1nc2sc3c(c2c(=O)[nH]1)CCCC3	/	/	26.7	-41.6	0.1	/
Cn1cccc1C(=O)OCc1csc(-c2ccccc2)n1	2.1	100.2*	4.0	-2.7	5.8	5.2
O=C1c2ccccc2NC(c2ccco2)N1/N=C/c1ccco1 (centres undefined)	1.3	45.4	0.3	18.3*	-0.6	0.3
CCOc1ccc(NC(=O)CN2CCN(CC(=O)Nc3cccc(F)c3)CC2)cc1	-0.4	-4.6	7.3	4.4	1.2	-1.4
CCC1=C(OC(=O)N(CC)CC)N2C(=O)OC(=NCC(=O)OC)[C@]2(Cc2ccccc2)[C@H]2C1=CC[C@H]1C(=O)N(CC(=O)OC)C(=O)[C@H]12	2.8	22.1	-3.4	27.3*	-0.3	-6.0

Bioassay records: PubChem BioAssay, several laboratories
